Source: PubChem
KB-3-1 cytotox: KB-3-1 parental cell cytotoxicity | AID 1347075 | Potency, µM (highest dose often 46.1 µM), actives largely listed as cytotoxic | KB-3-1 viability, CellTiter-Glo ATP luminescence, 72 h | hit rate 1.4% among 400,000; further: potency means the concentration at half of the fitted maximal effect; on the % scale 0 is the no-effect control and ±100 the full control effect; nearly all actives have a fitted effect of over 60% in size
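Parental KB-3-1 adenocarcinoma cells in phenol-red-free DMEM with 10% FBS were pin-treated with compounds at several concentrations, incubated 72 h at 37 °C, and viability read by CellTiter-Glo luminescence; concentration-effect curves were fitted after normalization.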
DRD3 agonist: agonists of human D3 dopamine receptor. max activation, %. AID 652048. P35462. D3R DiscoveRx beta-arrestin cells, luminescence, 90 min. hit rate 0.58% among 410,000; in the data active means max activation above about 30%; further: 0% is about no effect
Target sequence (P35462 whole entry, looked up): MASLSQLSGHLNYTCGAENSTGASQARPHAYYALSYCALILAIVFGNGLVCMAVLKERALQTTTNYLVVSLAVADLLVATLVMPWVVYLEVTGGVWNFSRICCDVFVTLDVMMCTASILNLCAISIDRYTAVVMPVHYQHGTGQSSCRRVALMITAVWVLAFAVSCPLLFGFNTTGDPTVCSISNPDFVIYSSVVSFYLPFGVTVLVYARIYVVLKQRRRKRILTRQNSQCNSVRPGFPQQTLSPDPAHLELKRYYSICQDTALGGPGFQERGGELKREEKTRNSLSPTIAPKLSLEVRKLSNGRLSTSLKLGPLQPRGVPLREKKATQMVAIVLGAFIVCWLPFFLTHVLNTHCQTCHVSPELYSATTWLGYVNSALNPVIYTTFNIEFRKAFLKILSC
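Agonist-mode cell screen: cells plated at 1500/well and incubated overnight at 37 °C, then exposed to library compounds for 90 min at 37 °C. Detection reagent was added for 30–60 min at room temperature, and luminescence was read.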
D3 antag: D3 dopamine receptor (human) antagonism | P35462 | D3R cells, DiscoveRx beta-arrestin luminescence, antagonist mode; active compounds read low | max response, negative = inhibition, % | hit rate 2.5% among 360,000; in the data active means max response below about -50%; inconclusive means no clear call, values can overlap the other calls; further: on the % scale 0 is the no-effect control and ±100 the full control effect
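Cells plated overnight at 1500 cells/well, then exposed to library compounds with dopamine controls for 90 minutes at 37 degrees C. DiscoveRx reagent added for 30–60 minutes at room temperature; luminescence read, quantitative HTS format.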
MCF10A rerep: DNA re-replication induction in MCF 10a cells; MCF 10A DNA re-replication, Hoechst nuclear intensity, 48 h; hit rate 2.9% among 350,000; Potency, µM (top dose mostly 46.1 µM), for inactives: at the top dose activity, positive = re-replication, most hits filed as activators; further: potency means the concentration at half of the fitted maximal effect; % of control where 0% means no effect; nearly all actives have a fitted effect of over 50% in size
SW480 rereplic: DNA re-replication induction in SW480 cells. Potency, µM (titrated, usually from 46.1 µM), for inactives: top-dose re-replication activation, hits mostly activators. hit rate 1.8% among 340,000. SW480 DNA re-replication, Hoechst DNA content imaging, 48 h; further: potency means the concentration at half of the fitted maximal effect; % of control where 0% means no effect; nearly all actives have a fitted effect of over 55% in size
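250 cells/well; 23 nL cpd via pin tool; 48 hr, 37 C, 5% CO2; Hoechst 40 min; imager read of total nuclear intensity, ex 405/em 500-530 nm.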
KB-V1 MDR tox: KB-V1 MDR subline cytotoxicity. KB-V1 MDR cells viability, CellTiter-Glo, 72 h. Potency, µM (highest dose often 46.1 µM), most hits filed as cytotoxic. hit rate 3.4% among 400,000. AID 1347076; further: potency means the concentration at half of the fitted maximal effect; on the % scale 0 is the no-effect control and ±100 the full control effect; nearly all actives have a fitted effect of over 60% in size
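Cytotoxicity toward P-gp-expressing KB-V1 cells was determined as loss of CellTiter-Glo luminescence after 72 h at 37 degrees C. Compounds were tested in quantitative HTS format across a concentration range, with curves fitted to normalized data.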
The depositor's hits bear a star; i = inactive; ? = inconclusive; nt = no result given; [ ] = dose if it differs, or a comment. A selection: hits, their analogues and other compounds. The true share with any hit is near 8.9%. Unless noted, the call rests on the fitted dose curve; in most records, active means well fitted curve in the direction sought with a large enough effect; inconclusive means small, poorly fitted or top-dose-only effect, or another doubt; inactive means no such curve, though single readings can be large; an effect the other way counts as inactive or inconclusive.

SMILES	KB-3-1 cytotox	DRD3 agonist	D3 antag	MCF10A rerep	SW480 rereplic	KB-V1 MDR tox
COc1ccccc1N1CCN(/N=C/c2cc(OC)c(OC)c(OC)c2)CC1	i	7	1	-74%	-81%	15µM*
O=c1[nH]cnc2ccc([N+](=O)[O-])cc12	i	1	-9	-1%	-1%	i
O=C(CSc1ncnc2sc3c(c12)CCCC3)NC1CCS(=O)(=O)C1 (centres undefined)	i	-9	-14	6%	1%	9.2µM*
O=c1cc(-c2ccccc2)c2cc(Cl)c3c(c2o1)CN(Cc1ccccc1)CO3	i	11	nt	nt	nt	i
CCc1ccc(Nc2nnc(SCC(=O)NC(=O)c3cccn3C)s2)cc1	?	3	-28	18µM*	?	?
CCOCCCNC(=O)/C=C1\Sc2ccccc2N(Cc2ccccc2F)C1=O	i	5	-11	7.3µM*	?	i
CN1CCN(C(=O)c2cc(COc3ccc(F)cc3Cl)on2)CC1c1ccccc1 (centres undefined)	16µM*	-17	-19	21µM*	?	i
COc1cccc(OC)c1OCCCN1CCC(Cc2ccccc2)CC1	i	-20	-95*	13%	-3%	i
CCOC(=O)c1cccc(NC(=O)/C=C/c2ccc([N+](=O)[O-])cc2)c1	i	2	31	18%	-1%	4.1µM*
O=C(CSc1nnc(-c2n[nH]c3ccccc23)n1-c1ccccc1)Nc1cccc(Cl)c1	i	-1	23	-49%	4%	7.3µM*
COC(=O)C1[C@@H](OC)C(OC(=O)COc2ccc(OC)cc2)C[C@@H]2CN3CCc4c([nH]c5cc(OC)ccc45)[C@H]3C[C@H]12 (some centres undefined)	nt	nt	nt	18%	0%	nt
Cc1nn(-c2ccccc2)c(C)c1-c1nnc(-c2c(C)nn(-c3ccccc3)c2C)o1	i	-5	27	0%	-13%	9.2µM*
O=C(c1cn(-c2ccccc2)nc1-c1cccs1)N1CCOCC1	i	-9	-25	1%	-2%	?
CCn1c(SCC(=O)N2CCCc3ccccc32)nc2cccnc21	i	6	11	?	1%[9.22 µM]	i
COc1ccc(OC)c(N(CCN2C(=O)c3ccccc3C2=O)C(=O)C2CCC(=O)C2C)c1 (centres undefined)	i	4	0	nt	nt	i
COc1cccc(/C=N/Nc2ncnc3scc(-c4ccccc4)c23)c1O	?	38*	46	13µM*	?	?
COc1ccc(N2CCN(S(=O)(=O)CCNC(=O)c3ccc(OC(C)C)cc3)CC2)cc1	nt	3	nt	nt	nt	nt
CCOC(=O)c1ccc(CN(Cc2ccc(F)cc2)S(=O)(=O)c2ccc(F)c(C(=O)Nc3ccc(Cl)cc3F)c2)cc1	nt	8	nt	nt	nt	nt
CCc1ccccc1NC(=O)N1CCC(CN2CCc3ccccc3C2)CC1	nt	-14	nt	nt	nt	nt
CCOC(=O)Cc1csc(NC(=O)CSc2nc(N)c3c(C)c(C)sc3n2)n1	i	2	21	8%	0%	8.2µM*
O=C(/C=C/c1ccccc1)CCN1CCOCC1	?	-10	-15	?	8.2µM*	?
COc1cc(/C=C2\SC(=Nc3cccnc3)NC2=O)cc(OC)c1OC	i	-6	-17	3.7µM*	2%	i
Cc1ccc(/C=C2\NC(=S)NC2=O)cc1[N+](=O)[O-]	i	-4	5	-9%	-17%	i
COC(=O)c1[nH]c2ccccc2c1NC(=O)CN1CCN(C(=O)c2ccco2)CC1	i	31*	-52*	6%	-2%[9.22 µM]	i
CCCN(CCC)Cc1cc2ccccc2c2c1COC2	i	-13	-64*	5%	1%	i
SMILES	KB-3-1 cytotox	DRD3 agonist	D3 antag	MCF10A rerep	SW480 rereplic	KB-V1 MDR tox
CCN(CC)c1ccc(NC(=O)c2ccc3c(c2)c(C)c(C)n3C)cc1	23µM*	1	-13	?	?	16µM*
Cc1occc(=O)c1O	i	1	-53*	4%	5%	i
O=C(CN1C(=O)c2cccnc2Oc2ccc(Cl)cc21)Nc1cccc(C(F)(F)F)c1	i	1	nt	nt	nt	i
Clc1nc2ccccc2cc1/C=N/Nc1nc2ccccc2[nH]1	i	-16	2	-13%	2%	i
CSc1cccc(NC(=S)N(CCCN2CCCC2)Cc2cccn2Cc2ccc(Cl)cc2)c1	i	-21	?	21µM*	?	18µM*
COC1=C(Nc2ccc(C)cc2)C(=O)c2ccccc2C1=O	i	1	-13	?	?	18µM*
Oc1ccccc1OCc1nc2ccccc2s1	i	-2	6	0%	-8%	i
COc1ccc(N=C2NC(=O)S/C2=C\c2ccc(N(C)C)cc2)cc1	i	-16	-66*	?	23%	i
COc1ccc(NC(=O)CN(c2ccc(C)cc2)S(=O)(=O)c2c(C)nn(C)c2C)cc1	i	4	-4	-1%	13%	i
COc1ccc(-c2noc(N3CCC(C(=O)N4CCN(c5ccccc5OC)CC4)CC3)n2)cc1	nt	7	nt	nt	nt	nt
O=C(CSCc1ccccc1Br)N/N=C/c1ccc(OCC(=O)N2CCCCC2)cc1	i	3	-9	1%	nt	i
Cc1cccc2nc(-c3cccnc3)c(NCCC(C)C)n12	i	-2	9	21µM*	-2%	?
COc1ccc(C(=O)N2CCN(CCNC(=O)C(=O)Nc3ccc(F)cc3)CC2)cc1	i	-8	-9	-2%	25%	i
O=C(NCc1cccc(Br)c1)c1ccc(-n2cnc3cccnc32)cc1	i	-17	nt	nt	nt	i
COC(=O)c1[nH]c2ccc(F)cc2c1NS(=O)(=O)c1ccc(F)c(C)c1	?	1	-23	?	-107%	16µM*
Cc1ccc(S(=O)(=O)/N=C(\N)Nc2nc(C)c3cc(C)ccc3n2)cc1	i	-10	16	19%	12%	15µM*
COc1ccc(NC(=O)C2CCCN(S(=O)(=O)c3ccc(Br)s3)C2)cc1 (centres undefined)	i	5	nt	nt	nt	i
CCOC(=O)c1cc(C#N)c(N2CCN(C(=O)c3ccccc3)CC2)nc1C(F)(F)F	i	27	27	-7%	15µM*	21µM*
CC(C)CC(N)c1csc(Nc2ccc(C(F)(F)F)cn2)n1 (centres undefined)	?	-5	6	nt	nt	16µM*
O=C(C[N+]1(CCc2ccccc2)CCOCC1)c1ccccc1	i	nt	nt	nt	nt	i
